This is an account of results in PubChem BioAssay (Tox21).

Structures are written as SMILES. Inconclusive results are not listed. A number with no mark means an inactive call. Calls of active or inactive are those of the source. Unless noted, the call rests on the fitted dose curve; in most records, active means well fitted curve in the direction sought with a large enough effect in the repeat runs; inconclusive means weak or mixed curves; inactive means no such curve, though single readings can be large; an effect the other way counts as inactive or inconclusive.

Test [1] in a line: qHTS assay to identify small molecule agonists of the RXR signaling pathway - cell viability counter screen (AID 1159529). Further: nearly all actives have a fitted effect of over 50% in size. Further: potency means the concentration at half of the fitted maximal effect. On activity change, negative = cytotoxicity: series mostly up to about 77 µM. Put shortly: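 Cell viability is measured by CellTiter-Glo luminescence, 30 min at room temperature, in wells already read for beta-lactamase. Engineered HEK 293T cells (RXR-alpha-UAS-bla) are dosed 16 hr at 37 C. Tetraoctyl ammonium bromide serves as positive control.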

Test [2] in a line: qHTS assay to identify small molecule antagonists of the retinoic acid receptor (RAR) signaling pathway (AID 1159552; further: nearly all actives have a fitted effect of over 50% in size; further: potency means the concentration at half of the fitted maximal effect). Put shortly: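 Quantitative HTS in C3RL4 RARE-luciferase reporter cells. Compounds were added with 1 uM (final) retinol; luminescence was read after 6 hr.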
In general terms: qHTS replaces the single test concentration by a dilution series.

Test [3] in a line: qHTS assay to identify small molecule agonists of the retinoic acid receptor (RAR) signaling pathway (AID 1159553). Put shortly:
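Seed C3RL4 reporter cells at 1,000 per well and incubate overnight at 37 C. Add compounds in DMSO, incubate 6 hr. Add luciferase reagent, wait 30 min at room temperature, read luminescence.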

The nature of test [4]: qHTS assay to identify small molecule antagonists of the estrogen related receptor (ERR) signaling pathway from Tox21 library - cell viability counter screen (AID 1224834). Further: nearly all actives have a fitted effect of over 30% in size. Further: potency means the concentration at half of the fitted maximal effect. Put shortly:
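ERR cells, 2,000/well; 6 h settle at 37 C/5% CO2; pin-tool compound transfer in DMSO; 17.5 h at 37 C; CellTiter-Fluor, 30 min; fluorescence intensity.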

The nature of test [5]: qHTS assay to identify small molecule agonists of the constitutive androstane receptor (CAR) signaling pathway - cell viability counter screen (AID 1224836). Further: series mostly up to about 92 µM; nearly all actives have a fitted effect of over 45% in size. Put shortly:
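Counter screen multiplexed with the CAR reporter readout: HepG2 cells co-transfected with hCAR and the CYP2B6-2.2kb construct receive a 15-concentration compound series and 0.75 uM PK11195 (final), then CellTiter-Fluor fluorescence is read after 23 h.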

Test [6] in a line: qHTS assay to identify small molecule antagonists of the constitutive androstane receptor (CAR) signaling pathway - cell viability counter screen (AID 1224837). Further: series mostly up to about 92 µM; nearly all actives have a fitted effect of over 45% in size. Put shortly:
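Viability was measured with CellTiter-Fluor in a HepG2 line carrying stably transfected hCAR and a CYP2B6-2.2kb construct. Cells were exposed for 23 hr at 37 C to 15 compound concentrations with 50 nM CITCO as agonist.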

Test [7] deals with Nuclear receptor subfamily 1 group I member 3 (Homo sapiens) (UniProt Q14994). The test is described as follows: qHTS assay to identify small molecule agonists of the constitutive androstane receptor (CAR) signaling pathway (AID 1224839). Further: series mostly up to about 92 µM; nearly all actives have a fitted effect of over 15% in size. Put shortly: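 A 15-concentration quantitative screen uses HepG2 cells co-transfected stably with human CAR and CYP2B6-2.2kb reporter. Treatment lasts 24 h with 0.75 uM PK11195 final present; ONE-Glo luminescence is the signal.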
Chain of Nuclear receptor subfamily 1 group I member 3 (Homo sapiens) (Q14994 whole entry, looked up): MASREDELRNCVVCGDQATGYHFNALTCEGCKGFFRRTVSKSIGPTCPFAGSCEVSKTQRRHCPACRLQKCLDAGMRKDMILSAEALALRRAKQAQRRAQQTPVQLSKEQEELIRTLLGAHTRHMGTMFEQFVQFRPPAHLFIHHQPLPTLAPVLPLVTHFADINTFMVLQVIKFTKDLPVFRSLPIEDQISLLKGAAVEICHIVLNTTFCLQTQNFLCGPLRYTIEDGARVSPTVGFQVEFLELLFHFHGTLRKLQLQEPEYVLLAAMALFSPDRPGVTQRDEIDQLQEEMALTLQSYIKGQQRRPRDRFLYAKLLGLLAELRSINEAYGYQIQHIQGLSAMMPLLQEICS

Test [8] can be described thus: qHTS assay to identify small molecule antagonists of the estrogen related receptor signaling pathway with the pleiotropic PPARgamma coactivator (PGC) from Tox21 10K library - cell viability counter screen (AID 1224840; active means well fitted cell-killing curve with a large enough effect in the repeat runs, not every such curve was filed as active; further: nearly all actives have a fitted effect of over 40% in size). Put shortly: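 Multiplexed viability counter screen in the PGC/ERR cell line: cells treated with DMSO-dissolved compounds for 17.5 hours at 37 C, then viability measured as CellTiter-Fluor fluorescence.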

The nature of test [9]: qHTS assay to identify small molecule antagonists of the estrogen related receptor signaling pathway with the pleiotropic PPARgamma coactivator (PGC) from Tox21 10K library (AID 1224841; call rule not given here; further: actives are mostly falling curves and most rising ones were filed inactive; nearly all actives have a fitted effect of over 50% in size; further: potency means the concentration at half of the fitted maximal effect; on activity, negative = inhibition: series mostly up to about 92 µM). Put shortly:
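Steps: plate 2,000 PGC/ERR cells per well; incubate 6 h at 37 C with 5% CO2; transfer compounds from DMSO stocks by pin tool; incubate 18 h at 37 C; add One-Glo; measure luminescence 30 min later.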

Test [10] addresses Thyrotropin receptor (Homo sapiens) (UniProt P16473). The test is described as follows: qHTS assay to identify small molecule agonists of the thyroid stimulating hormone receptor (TSHR) signaling pathway (AID 1224843; calls by dose curve; further: nearly all actives have a fitted effect of over 45% in size). Put shortly: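 A cell-based cAMP HTRF format was run in TSHR-transfected HEK293 cells, 800 per well. Treatment: 30 min, room temperature. Detection: 1 h with labelled cAMP and anti-cAMP cryptate. Concentration-response over 15 points, three replicates.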

A short description of test [11]: qHTS assay to identify small molecule antagonists of the estrogen related receptor (ERR) signaling pathway - cell viability counter screen (AID 1224818). Further: series mostly up to about 46 µM. Put shortly: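 ERR cells, 2,000/well; 6 h settle at 37 C/5% CO2; compound pin transfer (DMSO); 17.5 h at 37 C; CellTiter-Fluor, 30 min, fluorescence read.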
The nature of test [12]: qHTS assay to identify small molecule antagonists of the estrogen related receptor signaling pathway with the pleiotropic PPARgamma coactivator (PGC) cell viability counter screen (AID 1224822; further: series mostly up to about 46 µM). Put shortly: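 Multiplexed viability counter screen run in PGC/ERR cells treated with compounds for 17.5 h at 37 C; live-cell protease signal measured by CellTiter-Fluor fluorescence.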

In test [13] the target is Luciferin 4-monooxygenase (Photinus pyralis) (UniProt P08659). Description: qHTS assay to identify small molecule inhibitors of firefly luciferase (AID 1224835). Further: series mostly up to about 120 µM; nearly all actives have a fitted effect of over 25% in size. Put shortly:
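Inhibition of purified Photinus luciferase is measured by luminescence. Substrate levels (D-luciferin, ATP) sit at their KM values. Each compound is tested in a concentration series.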

Test [14] concerns the target Nuclear receptor subfamily 1 group I member 3 (Homo sapiens) (UniProt Q14994). Description: qHTS assay to identify small molecule antagonists of the constitutive androstane receptor (CAR) signaling pathway (AID 1224838).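 Further: HepG2 cells stably expressing hCAR with CYP2B6 luciferase reporter stimulated by CITCO; nearly all actives have a fitted effect of over 40% in size.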 Further: potency means the concentration at half of the fitted maximal effect. Put shortly:
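Antagonist mode used CITCO at a final 50 nM to activate CAR in human hepatoma HepG2 cells carrying stable hCAR and a 2.2 kb CYP2B6 promoter-luciferase construct. Compounds were tested at 15 concentrations over 24 h, with luminescence as the end point.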

The nature of test [15]: qHTS assay to identify small molecule antagonists of the retinoid acid receptor (RAR) signaling pathway - cell viability counter screen (AID 1159551). Further: nearly all actives have a fitted effect of over 35% in size. Put shortly:
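Cells (C3RL4) are plated, incubated overnight, dosed with compound in DMSO, then given retinol at 1 uM final. After 6 h at 37 C, CellTiter-Glo is added and luminescence read following 30 min at room temperature.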

A short description of test [16]: qHTS assay to identify small molecule antagonists of the estrogen related receptor (ERR) signaling pathway (AID 1224819;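 further: luminescence from an ERR-driven luciferase reporter measured with One-Glo reagent; series mostly up to about 46 µM; nearly all actives have a fitted effect of over 50% in size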). Put shortly:
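qHTS in ERR cells, 2,000/well, 1536 format. Cpd (DMSO) added after 6 h settle, 18 h 37 C. One-Glo luminescence, 30 min RT.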

Test [17] in a line: qHTS assay to identify small molecule agonists of the estrogen related receptor (ERR) signaling pathway (AID 1224820). Put shortly:
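Luminescence readout (One-Glo, 30 min RT) from NTP-supplied ERR cell line exposed to compounds for 18 h at 37 C. Cells seeded 2,000 per well and pre-incubated 6 h before pin-tool compound transfer.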

A short description of test [18]: qHTS assay to identify small molecule agonists of the estrogen related receptor signaling pathway with the pleiotropic PPARgamma coactivator (PGC) (AID 1224823). Put shortly:
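Luminescence readout (One-Glo, 30 min RT) from PGC/ERR cell line treated 18 h at 37 C with pin-tool-delivered DMSO compound solutions; cells plated 6 h before dosing. Quantitative HTS format.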
On the % scale 0 is the no-effect control and ±100 the full control effect.

Chain of Luciferin 4-monooxygenase (Photinus pyralis) (P08659 whole entry, looked up): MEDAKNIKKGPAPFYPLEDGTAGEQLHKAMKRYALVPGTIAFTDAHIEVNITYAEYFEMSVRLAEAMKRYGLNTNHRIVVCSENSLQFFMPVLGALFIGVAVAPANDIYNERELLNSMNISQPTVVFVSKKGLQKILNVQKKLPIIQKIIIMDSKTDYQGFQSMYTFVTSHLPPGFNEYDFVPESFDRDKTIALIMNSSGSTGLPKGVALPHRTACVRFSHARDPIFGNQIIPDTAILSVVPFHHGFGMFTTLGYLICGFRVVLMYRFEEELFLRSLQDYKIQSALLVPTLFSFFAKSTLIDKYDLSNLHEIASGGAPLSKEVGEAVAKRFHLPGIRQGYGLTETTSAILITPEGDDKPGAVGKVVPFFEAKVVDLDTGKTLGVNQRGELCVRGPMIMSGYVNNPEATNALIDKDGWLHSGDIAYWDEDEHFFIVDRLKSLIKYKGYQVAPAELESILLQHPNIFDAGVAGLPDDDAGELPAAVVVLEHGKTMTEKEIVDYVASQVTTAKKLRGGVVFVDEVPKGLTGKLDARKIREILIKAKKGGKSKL
Chain of Thyrotropin receptor (Homo sapiens) (P16473 whole entry, looked up): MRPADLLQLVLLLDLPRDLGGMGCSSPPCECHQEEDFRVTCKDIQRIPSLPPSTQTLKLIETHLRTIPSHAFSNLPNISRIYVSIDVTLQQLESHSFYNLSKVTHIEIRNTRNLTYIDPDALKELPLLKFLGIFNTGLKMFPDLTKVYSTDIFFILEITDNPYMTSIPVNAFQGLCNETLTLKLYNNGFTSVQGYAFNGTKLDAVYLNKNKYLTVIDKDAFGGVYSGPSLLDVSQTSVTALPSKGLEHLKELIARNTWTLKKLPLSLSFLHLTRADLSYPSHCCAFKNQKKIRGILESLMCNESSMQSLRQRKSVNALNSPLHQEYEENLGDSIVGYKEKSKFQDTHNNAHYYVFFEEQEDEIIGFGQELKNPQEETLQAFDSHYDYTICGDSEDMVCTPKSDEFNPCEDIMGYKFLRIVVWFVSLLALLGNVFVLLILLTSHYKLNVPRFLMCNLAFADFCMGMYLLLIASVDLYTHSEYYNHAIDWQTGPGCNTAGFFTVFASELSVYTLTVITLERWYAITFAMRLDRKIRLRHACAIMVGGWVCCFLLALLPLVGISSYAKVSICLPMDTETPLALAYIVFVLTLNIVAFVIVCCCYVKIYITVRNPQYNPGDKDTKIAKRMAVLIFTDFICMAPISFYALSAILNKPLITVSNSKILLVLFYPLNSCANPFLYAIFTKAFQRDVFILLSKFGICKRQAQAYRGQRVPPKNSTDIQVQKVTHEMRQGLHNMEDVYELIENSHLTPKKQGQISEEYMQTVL

`Nc1ccc([N+](=O)[O-])c(C(F)(F)F)c1`: the Potency result in [1], in [2], in test [3], in test [4], in [5] and in test [6] was “inactive” throughout. For the same compound, the Potency entry in [7], in test [8], in [9] and in [10] was “inactive” throughout.

`OC(CN1CCC(Cc2ccc(F)cc2)CC1)c1ccc(Cl)cc1` (stereo not given): the Potency result in test [1], in test [2], in [4] and in test [13] was “inactive” in each case. Moreover, the compound was classed as inactive in test [11] and in test [12]. In addition, the Potency in test [14] is 23.7 µM (active).

As for `CC(C)CC(=O)C1C(=O)c2ccccc2C1=O`, the Potency entry in [1], in test [3], in [13], in [14] and in test [10] was “inactive” each time. Moreover, the Potency in [4] is 38.6 µM (active); in test [9], 27.3 µM (active).

For `C#Cc1cccc(Nc2ncnc3cc(OCCOC)c(OCCOC)cc23)c1`, the Potency entry in [1], in [2], in test [3], in test [13], in test [5] and in test [6] was “inactive” throughout. Besides, the Potency entry in test [14], in [8] and in test [10] was “inactive” in each case. The Potency in [4] and in [9] was 8.41 µM (active) in each case.

Regarding `CN(Cc1ccc(C(C)(C)C)cc1)Cc1cccc2ccccc12`, the Potency in test [1] was 10.7 µM (active). Also, the Potency result in test [2], in test [3], in test [4], in [13], in [5] and in test [6] was “inactive” each time. Further, the Potency result in test [14], in [7] and in test [8] was “inactive” in each case.

`CCOC(=O)c1cccnc1`: the Potency result in test [1], in [15], in [4], in test [5], in [6] and in test [14] was “inactive” throughout. For the same compound, the Potency result in test [7], in test [8] and in test [10] was “inactive” throughout.

In the case of `c1ccc(-c2ccccn2)nc1`, the Potency entry in [1], in test [2], in test [16], in test [13], in test [6] and in [8] was “inactive” in each case. Besides, the Potency entry in [10] is “inactive”. Moreover, the outcome in test [11], in test [17], in test [12] and in test [18] was inactive.

As to `O=C(O)CNCC(=O)O`, the results for the activity change, negative = cytotoxicity in test [1] and in [6] were 3.65% [at 6.97 µM] and 2.11% [at 8.39 µM], respectively. The viability change, negative = cytotoxic in test [4] is 2.9% [at 8.39 µM]; in test [5], 4.87% [at 8.39 µM]; in test [8], 0.614% [at 8.39 µM]. The activity change, negative = inhibition in test [13] is 2.59% [at 10.5 µM]. Besides, in [14], the activity, negative = inhibition is 15.5% [at 8.39 µM]. The activation in [7] was -0.889% [at 8.39 µM]; in test [10], 4.36% [at 8.39 µM].

Regarding `CN1Cc2cc(C(=O)N3CCC(C4CCNCC4)CC3)ccc2NC(CC(=O)O)C1=O` (stereo not given), the Potency result in test [1], in [4], in test [5], in test [14], in test [7] and in test [8] was “inactive” in each case. In addition, the Potency entry in [9] and in [10] was “inactive” in each case.

As to `CC(C)=CCC/C(C)=C/CC/C(C)=C/CO`, the Potency entry in [15], in [3], in test [4], in [13], in test [5] and in test [6] was “inactive” each time. The Potency entry in test [8] and in test [10] was “inactive” each time. Moreover, in test [2], the Potency was 68.6 µM (active).

As for `OCCN1CCN(CCCN2c3ccccc3C=Cc3ccccc32)CC1`, the Potency entry in test [15], in test [2], in test [3], in [7], in test [8] and in test [10] was “inactive” each time.

Turning to `CCN(CC)CCOC(=O)C(Cc1cccc2ccccc12)CC1CCCO1` (stereo not given), the Potency result in test [15], in [2], in test [3], in test [13], in [14] and in test [7] was “inactive” in each case. Further, the Potency result in test [8] and in test [10] was “inactive” throughout.
